GSIS activator – GLuc luminescence reporter in INS-1E cells, primary screen for activators of glucose-dependent secretion of insulin | activation, % at 16.6 µM | INS-1E GLuc reporter insulin secretion, 2-3 h | AID 743287, 2014 | 370,000 tested, 0.61% active;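 active means lowest replicate activation of at least 40%, so every replicate reaches that level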
Casp6 inh – human caspase-6 inhibitors, primary screen, biochemical, VEID-R110 fluorescence, single point, set 2. P55212. 350,000 tested, 0.53% active. purified caspase-6, Z-VEID-R110 cleavage fluorescence. inhibition, % at 12.5 µM;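 active means mean inhibition across replicates at least about 35%, with every replicate also reaching that limit, limit read from the data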
FGF22 binding – binders of human FGF22 protein, primary screen, FGF22 synaptogenesis inhibitor project, biophysical, thermal shift, single point; recombinant FGF22 thermal shift, SYPRO orange fluorescence; percent of sucrose octasulfate shift, DMSO zero; activity (Tm shift, normalised), % at 9.99 µM; 340,000 tested, 1.5% active; AID 651658, 2012; Fibroblast growth factor 22 (Homo sapiens), Q9HCT0;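 active means mean Tm shift, scaled 0 neutral to 100 positive control, at about 1.3% or above, every replicate too, limit read from the data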
Target sequence (Q9HCT0 whole entry, looked up): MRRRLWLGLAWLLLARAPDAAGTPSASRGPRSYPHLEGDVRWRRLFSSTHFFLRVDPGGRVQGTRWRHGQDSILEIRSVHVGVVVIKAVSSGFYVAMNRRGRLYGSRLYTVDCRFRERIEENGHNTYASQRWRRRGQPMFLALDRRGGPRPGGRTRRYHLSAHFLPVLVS
SIRT5 block – SIRT5 desuccinylase inhibitors, primary screen, biochemical, fluorescence imaging, single point, set 5; AID 652115, 2013; inhibition, % at 15 µM; 330,000 tested, 1.1% active; Purified SirT5, succinyl-peptide AMC, trypsin-coupled fluorescence; NAD-dependent protein deacylase sirtuin-5, mitochondrial (Homo sapiens), Q9NXA8; in the data active means inhibition above about 15%
Target sequence (Q9NXA8 whole entry, looked up): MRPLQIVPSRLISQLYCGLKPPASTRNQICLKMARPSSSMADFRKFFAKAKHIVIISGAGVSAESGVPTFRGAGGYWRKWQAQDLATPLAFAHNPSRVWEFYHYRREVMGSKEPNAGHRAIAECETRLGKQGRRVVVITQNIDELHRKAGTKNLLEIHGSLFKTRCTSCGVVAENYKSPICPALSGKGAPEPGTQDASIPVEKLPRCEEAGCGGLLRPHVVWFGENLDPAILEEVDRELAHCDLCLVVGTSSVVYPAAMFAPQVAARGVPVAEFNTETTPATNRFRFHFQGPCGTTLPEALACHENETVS
ERAP1 inh – human ERAP1 aminopeptidase inhibitors, primary screen, biochemical, single point, plate reader | Endoplasmic reticulum aminopeptidase 1 (Homo sapiens), Q9NZ08 | recombinant ERAP1, Leu-AMC fluorescence, 60 min | inhibition, % at 10.7 µM | 340,000 tested, 0.15% active | AID 652197, 2013;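 active means mean replicate inhibition of at least 30%, or all replicates individually reaching that 30% level; inactive means mean below 30% and not every replicate reaching it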
A number is an active result; 0 = inactive; - = not tested or not shown. This is a sample that favours compounds with a hit; in the whole collection about 3.3% have one here.

SMILES	GSIS activator	Casp6 inh	FGF22 binding	SIRT5 block	ERAP1 inh
O=C(CSc1nnc(-c2ccncc2)n1-c1ccccc1Cl)Nc1ccc(C(=O)O)cc1	0	0	0	-	0
CC(C)(C)Cc1nnc(NC(=O)Cc2cccs2)s1	0	0	0	29	0
COc1ccc2c3c(n(C)c2c1)[C@H](CO)N(Cc1cccc(F)c1)CC31CN(C(=O)Cc2ccccc2)C1	0	0	0	0	0
CC1(Cc2ccc3c(c2)OCO3)C(=O)Nc2ccc(-c3cccc(C(F)(F)F)c3)cc21 (stereo unspecified)	-	0	0	0	0
COCCNC(=O)[C@H]1[C@H](CO)[C@H]2Cn3c(ccc(C4=CCCCC4)c3=O)[C@@H]1N2C(=O)C1CCCC1	0	0	-	0	0
COc1ccc(CC(=O)NC(C)c2nnc(SCC(=O)c3ccc(OC)cc3)n2C)cc1 (stereo unspecified)	0	0	0	0	0
Oc1cccc2ccc(/C=C/c3ccccc3Cl)nc12	0	0	0	0	0
C/C(=N/NC(=O)c1ccc(C)s1)c1cccc(NC(=O)c2ccoc2C)c1	0	0	0	17	0
CC12CC(c3ccccc3O1)C(/C(N)=N/NC(=O)c1ccc(F)cc1)C(=O)N2 (stereo unspecified)	0	0	0	16	0
COc1ccccc1NC(=O)CSc1nnc(-c2ccccc2)o1	84	0	0	0	0
Cc1noc(C)c1S(=O)(=O)N(C)C[C@@H]1Oc2ccc(NS(=O)(=O)c3cn(C)cn3)cc2CC(=O)N([C@H](C)CO)C[C@@H]1C	0	0	0	0	0
O=C(Cn1c(-c2ccccc2)c[n+]2ccsc12)c1ccccc1	0	0	0	0	0
CCN(CC)C(=O)C1=C(C)N(Cc2ccccc2)C(=O)C(CC(=O)NCc2cccs2)C1 (stereo unspecified)	0	0	44	-	0
CCCCCC1(C)NC(=S)N(c2ccccc2)N1 (stereo unspecified)	0	0	44	0	0
CCC/C(O)=C1\C(=O)CC(c2ccccc2)CC1=NCCc1c(C)[nH]c2ccccc12 (stereo unspecified)	-	0	0	0	0
C[C@H]1CN([C@@H](C)CO)C(=O)CCCn2cc(nn2)CO[C@H]1CN(C)S(=O)(=O)c1ccc(-n2cccn2)cc1	0	0	0	0	0
COC(=O)Cc1cc(=O)n(-c2nc3ccccc3[nH]2)[nH]1	0	44	0	0	0
Cc1nn2c(nc(N3CCOCC3)c3ccccc32)c1C=C(C#N)C#N	41	0	0	0	0
COc1ccc(S(=O)(=O)Nc2ccc3c(c2)C(=O)N([C@H](C)CO)C[C@@H](C)[C@H](CN(C)Cc2ccc(Oc4ccccc4)cc2)O3)cc1	0	0	0	22	0
C[C@@H]1CCCCO[C@H](CN(C)C(=O)Nc2cccc3ccccc23)[C@@H](C)CN([C@H](C)CO)C(=O)c2cc(NS(=O)(=O)c3ccc(F)cc3)ccc2O1	0	0	-	0	0
C[C@H]1CN([C@@H](C)CO)C(=O)c2c(c3ccccc3n2C)-c2ccccc2CO[C@H]1CN(C)S(=O)(=O)c1ccc(C(F)(F)F)cc1	0	0	0	0	0
Cc1ccc(S(=O)(=O)N2c3ccccc3CC2C)cc1 (stereo unspecified)	0	0	-	0	0
CC(CN1C(C)CCCC1C)OC(=O)c1ccc(Cl)cc1 (stereo unspecified)	0	0	44	0	0
CCCCCCCCCCOC(=O)C[N+](C)(C)C/C=C(/C)Cl	0	0	0	0	35.5
C/C(=N/NC(=O)c1cc(O)c(O)c(O)c1)c1ccc([N+](=O)[O-])cc1	0	74	0	0	0
SMILES	GSIS activator	Casp6 inh	FGF22 binding	SIRT5 block	ERAP1 inh
COc1ccccc1NC(=O)c1ccc2c(c1)nnn2C	0	0	44	0	0
CCC(CC)C(=O)c1c[nH]c(C(=O)NCc2ccncc2)c1	0	0	0	0	0
COCC(=O)N1[C@@H](CO)[C@@H]2c3ccccc3N(C(=O)c3ccccc3)C[C@@H]21	0	0	0	0	0
C[C@H]1CN([C@@H](C)CO)C(=O)c2ccccc2-c2ccccc2CO[C@H]1CN(C)Cc1cccc2c1OCCCO2	0	0	0	0	0
CC(C)CC#Cc1ccc2c(c1)O[C@H](CN(C)C(=O)C1CCC1)[C@@H](C)CN([C@@H](C)CO)S2(=O)=O	0	0	0	0	0
N#CCC(=O)Nc1ncc(Cc2ccccc2Cl)s1	0	0	0	15	0
C[C@H](CO)N1C[C@H](C)[C@H](CN(C)S(=O)(=O)c2cn(C)cn2)Oc2ccc(NC(=O)Cc3cn(C)c4ccccc34)cc2C1=O	0	0	0	0	0
COC(=O)[C@@]1(Cc2ccc(F)cc2)[C@H]2c3cc(C(=O)N4CCCC4)n(Cc4cc(F)cc5c4OCOC5)c3C[C@H]2CN1C(=O)c1ccccc1	0	0	0	22	-
C/C=C/c1cccc(-c2nc(C(=O)N(C)C)cc3c2[C@H](CCO)N([S@@](=O)C(C)(C)C)C3)c1	0	0	0	0	0
CC1CCN(C(=O)COC(=O)/C=C/c2ccco2)CC1	0	49	0	0	0
CCOC(=O)C1CCCN(C2=NC(=O)/C(=C/c3ccc(N(C)C)cc3)S2)C1 (stereo unspecified)	0	0	1.9	0	0
O=C(C[C@@H]1CC[C@@H]2[C@H](COC[C@H](O)CN2C(=O)Nc2cc(Cl)cc(Cl)c2)O1)N1CCCCC1	0	0	0	0	0
Cc1ccc(/C=C2\SC(=S)N(CC3CCCO3)C2=O)o1 (stereo unspecified)	0	0	0	0	0
O=C(Nc1ccc(F)cc1)C1CC(=O)N(Cc2ccco2)C1 (stereo unspecified)	0	0	0	0	0
C[C@H]1CN([C@@H](C)CO)C(=O)c2cc(C#Cc3cccc(F)c3)cnc2O[C@@H]1CN(C)C(=O)C1CCCCC1	0	0	0	0	0
C[C@H](CO)N1C[C@H](C)[C@@H](CN(C)C(=O)c2ccccn2)Oc2cc(C#Cc3ccc(F)cc3)ccc2S1(=O)=O	0	0	0	0	0
Cc1ccc(CN(C)C[C@@H]2OCc3cnnn3CCCC(=O)N([C@H](C)CO)C[C@@H]2C)cc1	0	0	0	18	0
Cc1ccccc1C1NC(=S)NC2=C1C(=O)CC(C)(C)C2 (stereo unspecified)	0	0	43	0	0
CC(=O)N(C)C[C@H]1Oc2ccc(N)cc2C(=O)N(C)C[C@H]1C	0	-	-	-	-
CCOC(=O)C1=CCN(S(=O)(=O)c2ccc(C)cc2)C1c1ccc(CC)cc1 (stereo unspecified)	0	0	0	15.9	0
CC(C)C[C@H](NC(=O)Nc1cccc(Br)c1)C(=O)O	0	0	44.2	0	0
CN(C)C(=O)[C@@H]1[C@@H](CO)[C@@H]2Cn3c(ccc(C4=CCCCC4)c3=O)[C@@H]2N1C(=O)c1ccccc1F	0	0	0	0	0
